Values joined by “and” are separate entries in the source; they are usually repeats but may differ in a detail not shown here. Identical values can stand only once. Results filed as inconclusive are left out. A call without a number means that no potency is given here. Active and inactive are the calls of the source. Calls come from the whole dose curve.
Potency is the fitted concentration of half-maximal effect.

The nature of this experiment: qHTS assay to identify small molecule agonists of the progesterone receptor (PR) signaling pathway - cell viability counter screen (AID 1346799). Note: nearly all actives have a fitted effect of over 45% in size. The note with it: PR-UAS-bla HEK293T viability, CellTiter-Glo luminescence, 16 h; series mostly up to 92.4 µM. The text has this:
National Center for Advancing Translational Sciences [NCATS]
NIH Chemical Genomics Center [NCGC]
U.S. Environmental Protection Agency [EPA]
National Institutes of Environmental Health Sciences [NIEHS]
National Toxicology Program [NTP]
U.S. Food and Drug Administration [FDA]
Progesterone receptor (PR), a nuclear hormone receptor, plays an important role in development, metabolic homeostasis and reproduction. It is activated by the steroid hormone progesterone. Endocrine disrupting chemicals (EDCs) and their interactions with steroid hormone receptors like PR causes disruption of normal endocrine function. To identify the compounds that stimulate PR signaling, a PR-UAS-bla GripTite cell line i.e. PR-UAS-bla HEK293T (Invitrogen, Carlsbad, CA, USA) containing a beta-lactamase reporter gene under the control of an UAS response element was used to screen Tox21 10K compound library. The cytotoxicity of the Tox21 compound library against the PR-bla cell line was tested in parallel by measuring the cell viability using CellTiter-Glo assay in the same wells.
Tox21 Assay Protocol Summary:
PR-UAS-bla HEK293T cells were dispensed at 3,000 cells/5 uL of assay medium containing 2% charcoal stripped FBS per well into black wall/clear-bottom 1536-well plates using a Multidrop Combi (ThermoFisher Scientific, Waltham, MA) dispenser. After the assay plates were incubated at a 37C and 5% CO2 for 6 hr, 23 nL of compounds dissolved in DMSO, positive controls or DMSO only was transferred to the assay plate by a Pintool station (Kalypsys, San Diego, CA). The plates were incubated at 37C and 5% CO2 for 16 hr. Then 1 uL of LiveBLAzer B/G FRET substrate was added using a Flying Reagent Dispenser (FRD, Aurora Discovery, San Diego, CA), the plates were incubated at room temperature for 2 hours, and fluorescence intensity was measured by an Envision plate reader (PerkinElmer, Shelton, CT). For cell viability readout that measures cytotoxicity, 4 uL/well of CellTiter-Glo reagent was added into the assay plates using a FRD. After 30 min incubation at room temperature, the luminescence intensity in the plates was measured using a ViewLux (PerkinElmer) plate reader.
In general terms: qHTS replaces the single test concentration by a dilution series.
Take `C=CC(=O)N(C)C`: the Potency entry was “inactive”. The same measure for `CC1(C)[C@H](C(=O)O[C@H](C#N)c2cccc(Oc3ccccc3)c2)[C@@H]1/C=C(\Cl)C(F)(F)F`: “inactive”; for `CCCCCCCCCC[N+](C)(C)CCCCCCCCCC`: 8.63 µM (active); for `BrC(Br)C(Br)(Br)Br`: “inactive”. The same measure for `CCOP(=S)(OCC)SCS(=O)(=O)CC`: “inactive”; for `[Hg+2].[I-].[I-]`: 5.45 µM (active); for `COS(=O)(=O)c1ccc(C)cc1`: “inactive”. Turning to `CC(C)(COCC1CO1)COCC1CO1` (stereo not given), the Potency result is “inactive”.

Regarding `CCC(C)(C)C(=O)OC1=C(c2ccc(Cl)cc2Cl)C(=O)OC12CCCCC2`, the Potency entry was “inactive”. The result for `CC(=O)[O-].CC(=O)[O-].[Hg+2]` reads 3.44 µM (active); that for `CN(CCCC(O)c1cccnc1)N=O` (stereo not given), “inactive”. The result for `C[C@H]1O[C@@H](O[C@H]2[C@@H](O)C[C@H](O[C@H]3[C@@H](O)C[C@H](O[C@H]4CC[C@@]5(C)[C@H](CC[C@@H]6[C@@H]5CC[C@]5(C)[C@@H](C7=CC(=O)OC7)CC[C@]65O)C4)O[C@@H]3C)O[C@@H]2C)C[C@H](O)[C@@H]1O` reads 77.4 nM (active) and 237 nM (active). The same measure for `Cc1cc(SCc2sc(-c3ccc(C(F)(F)F)c(F)c3)nc2C)ccc1OCC(=O)O`: 8.63 µM (active); for `Cc1cc(C(C)(C)c2cc(C)c(O)c(C)c2)cc(C)c1O`: 59.1 µM (active). Consider `COC[C@H](C)N(C(=O)CCl)c1c(C)csc1C`, for which the Potency result was “inactive”. The same measure for `Oc1ccc(I)cc1`: “inactive”; for `Cc1cc(C(F)(C(F)(F)F)C(F)(F)F)ccc1NC(=O)c1cccc(I)c1C(=O)NC(C)(C)CS(C)(=O)=O`: “inactive”; for `C[C@]12CC[C@H](O)C[C@H]1CC[C@@H]1[C@@H]2C[C@@H](O)[C@]2(C)[C@@H](C3=CC(=O)OC3)CC[C@]12O`: 1.54 µM (active). The result for `C=CC(=O)OCC(COC(=O)C=C)(COC(=O)C=C)COC(=O)C=C` reads 19.3 µM (active). `Fc1cccc(Cl)c1CCl`: the Potency result is “inactive”. The same measure for `COP(=O)(OC)SCn1c(=O)oc2cc(Cl)cnc21`: “inactive”; for `CCOP(=S)(OCC)SCCS(=O)(=O)CC`: “inactive”. The same measure for `Cc1cc(C)c(C2=C(OC(=O)CC(C)(C)C)C3(CCCC3)OC2=O)c(C)c1`: “inactive”. The result for `N#Cc1ccccc1Cl` reads “inactive”. `CC(=[OH+])/C=C(/C)[O-].CC(=[OH+])/C=C(\C)[O-].CC(=[OH+])/C=C(\C)[O-].[Fe]`: the Potency entry was “inactive”.

For the molecule `c1ccc2c(c1)OCC(C1=NCCN1)O2` (stereo not given), the Potency result was “inactive”.

For `CC(C)CC(C)N` (stereo not given), the Potency entry was “inactive”. The same measure for `N#Cc1c(-c2ccc(Cl)cc2)[nH]c(C(F)(F)F)c1Br`: 6.86 µM (active); for `[Cd+2].[Cl-].[Cl-]`: 13.8 µM (active) and 6.11 µM (active). The same measure for `CC(C)CBr`: “inactive”; for `CSCCCN=C=S`: “inactive”; for `Nc1c(Oc2ccccc2)cc(O)c2c1C(=O)c1ccccc1C2=O`: “inactive”. The same measure for `OC(c1ccc(Cl)cc1)(c1ccc(Cl)cc1)C(Cl)(Cl)Cl`: “inactive”; for `Clc1ccc(-c2ccc(Cl)c(Cl)c2Cl)c(Cl)c1Cl`: 41.2 µM (active). With `NC(=O)CCl`, the Potency result is “inactive”. The result for `CC(=O)c1ccc(-c2ccccc2)cc1` reads “inactive”. Turning to `Nc1ccccc1C(=O)Oc1ccc2ccccc2c1`, the Potency result is “inactive”.

Consider `COCC(=O)N(c1c(C)cccc1C)[C@H](C)C(=O)OC`, for which the Potency result is “inactive”.

For `COc1ccc(N)cc1N`, the Potency entry is “inactive”. Turning to `NC(=O)c1ccc(N)nc1`, the Potency is 21.7 µM (active).

Values taken from PubChem BioAssay (Tox21).
